G9a block: blocks human histone lysine methyltransferase G9a. Q96KQ7. G9a H3K9 monomethylation, AlphaScreen, 2 h. Potency, µM (series often up to 102 µM), actives largely listed as inhibitors. 8.8% of 350,000 active; further: nearly all actives have a fitted effect of over 75% in size
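AlphaScreen read-out: biotin-H3K9 peptide (500 nM) methylation by 20 nM enzyme with 20 uM SAM, 2 h at room temperature after 15 min compound preincubation; anti-monomethyl H3K9 antibody plus donor/acceptor beads, 10 min dark.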
VDR inh: vitamin D3 receptor (human) inhibition | P11473 | VDR-SRC2-3 peptide fluorescence polarization, 2 h | Potency, µM, actives largely listed as inhibitors | 0.93% of 400,000 active
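Signal is fluorescence polarization, reporting how far test compounds block the interaction of VDR with the SRC2-3 coregulator peptide after a 2 h room-temperature incubation.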
BAZ2B inh: BAZ2B (human) inhibition; AlphaScreen BAZ2B-H3K14Ac peptide displacement; Potency, µM (doses to about 114 µM), actives largely listed as inhibitors; 4.4% of 360,000 active; AID 504333; further: nearly all actives have a fitted effect of over 60% in size
Target sequence (Q9UIF8 whole entry, looked up): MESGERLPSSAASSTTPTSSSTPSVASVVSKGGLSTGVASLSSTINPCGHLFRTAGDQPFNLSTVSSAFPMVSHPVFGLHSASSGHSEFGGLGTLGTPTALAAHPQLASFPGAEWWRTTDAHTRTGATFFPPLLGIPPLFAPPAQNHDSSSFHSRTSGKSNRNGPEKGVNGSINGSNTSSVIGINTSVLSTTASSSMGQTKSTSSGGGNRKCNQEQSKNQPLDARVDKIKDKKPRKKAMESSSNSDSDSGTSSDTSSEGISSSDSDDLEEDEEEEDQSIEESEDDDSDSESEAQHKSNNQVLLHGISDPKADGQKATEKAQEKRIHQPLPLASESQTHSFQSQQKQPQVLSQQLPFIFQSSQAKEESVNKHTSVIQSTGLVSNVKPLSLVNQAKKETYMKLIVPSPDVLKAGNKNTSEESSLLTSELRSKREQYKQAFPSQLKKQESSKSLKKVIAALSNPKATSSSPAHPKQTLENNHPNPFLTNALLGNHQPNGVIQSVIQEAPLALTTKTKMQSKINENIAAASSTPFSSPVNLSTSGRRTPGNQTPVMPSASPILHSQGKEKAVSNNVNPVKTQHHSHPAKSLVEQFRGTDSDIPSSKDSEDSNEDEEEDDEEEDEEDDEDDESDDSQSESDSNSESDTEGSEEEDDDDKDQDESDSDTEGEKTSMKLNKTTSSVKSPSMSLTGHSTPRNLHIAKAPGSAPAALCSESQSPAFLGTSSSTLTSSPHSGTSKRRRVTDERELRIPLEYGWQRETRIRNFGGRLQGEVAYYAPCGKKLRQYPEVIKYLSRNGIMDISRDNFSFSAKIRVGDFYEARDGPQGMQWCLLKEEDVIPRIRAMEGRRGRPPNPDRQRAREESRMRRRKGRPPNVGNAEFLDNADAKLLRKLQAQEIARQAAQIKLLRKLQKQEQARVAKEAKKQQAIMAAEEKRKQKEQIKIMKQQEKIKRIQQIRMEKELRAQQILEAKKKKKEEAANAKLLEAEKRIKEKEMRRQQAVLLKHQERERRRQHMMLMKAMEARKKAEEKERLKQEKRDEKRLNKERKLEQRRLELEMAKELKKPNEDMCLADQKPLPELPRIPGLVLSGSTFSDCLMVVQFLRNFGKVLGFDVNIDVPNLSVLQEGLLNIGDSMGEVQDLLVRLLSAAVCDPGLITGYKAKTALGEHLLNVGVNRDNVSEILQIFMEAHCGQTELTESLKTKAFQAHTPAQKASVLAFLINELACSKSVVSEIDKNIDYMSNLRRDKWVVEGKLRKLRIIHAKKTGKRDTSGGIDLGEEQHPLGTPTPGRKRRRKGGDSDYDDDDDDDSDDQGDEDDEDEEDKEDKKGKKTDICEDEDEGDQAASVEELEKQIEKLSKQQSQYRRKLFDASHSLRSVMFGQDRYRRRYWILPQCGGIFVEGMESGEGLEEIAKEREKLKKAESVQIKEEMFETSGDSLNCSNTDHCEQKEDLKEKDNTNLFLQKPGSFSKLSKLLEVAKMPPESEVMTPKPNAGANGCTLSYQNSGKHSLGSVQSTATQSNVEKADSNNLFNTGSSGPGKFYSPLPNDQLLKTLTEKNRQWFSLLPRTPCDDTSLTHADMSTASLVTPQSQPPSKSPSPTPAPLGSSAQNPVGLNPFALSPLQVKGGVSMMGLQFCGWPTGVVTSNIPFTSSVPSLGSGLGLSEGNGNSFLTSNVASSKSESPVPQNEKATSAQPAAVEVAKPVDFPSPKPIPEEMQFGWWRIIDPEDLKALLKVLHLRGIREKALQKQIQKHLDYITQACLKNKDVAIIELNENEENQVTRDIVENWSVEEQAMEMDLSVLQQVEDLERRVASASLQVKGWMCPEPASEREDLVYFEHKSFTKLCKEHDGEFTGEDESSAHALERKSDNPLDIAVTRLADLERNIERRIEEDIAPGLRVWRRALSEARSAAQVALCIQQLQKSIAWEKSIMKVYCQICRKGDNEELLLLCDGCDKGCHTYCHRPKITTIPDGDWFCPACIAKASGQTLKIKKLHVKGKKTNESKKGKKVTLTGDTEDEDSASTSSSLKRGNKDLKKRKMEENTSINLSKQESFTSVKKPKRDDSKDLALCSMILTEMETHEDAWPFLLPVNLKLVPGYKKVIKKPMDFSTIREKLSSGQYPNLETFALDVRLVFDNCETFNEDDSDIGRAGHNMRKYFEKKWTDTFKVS
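Complex of BAZ2B and biotin-H3K14Ac (50 nM apiece) forms over 30 min at RT, then faces library compounds up to 110 uM for another 30 min; AlphaScreen beads added, 20 min dark incubation, luminescence read.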
JMJD2A Tudor inh: JMJD2A Tudor domain (human) inhibition. O75164. AlphaScreen JMJD2A-Tudor / H3K4me3 peptide binding. Potency, µM (doses to about 114 µM), usual class: inhibitors. 4.4% of 390,000 active. AID 504339; further: nearly all actives have a fitted effect of over 50% in size
PLK1 PBD inh: PLK1 (human) polo-box domain binding inhibition. Potency, µM, hits mostly inhibitors. Plk1 PBD binding of FITC phosphopeptide, fluorescence polarization. AID 720504. 2.8% of 360,000 active; further: series mostly up to about 57 µM; nearly all actives have a fitted effect of over 65% in size
HP1b chromo inh: blocks HP1-beta chromodomain binding to methylated histone tails; P83916; AlphaScreen HP1-beta / biotin-H3K9me3 peptide binding; Potency, µM (titrated, usually from 114 µM), hits mostly inhibitors; 0.56% of 390,000 active; AID 540317; further: nearly all actives have a fitted effect of over 70% in size
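HP1-beta protein (50 nM final) preincubated 30 min at room temperature with biotinylated H3(1-18)K9me3 peptide (50 nM) in PBS pH 7.4, 0.01% Tween-20, then compound added for 30 min. AlphaScreen streptavidin donor/nickel chelate acceptor beads (10 ug/mL final), 30 min dark, luminescence read.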
Of the large screens only hits and unclear results are named; the others gave an inactive call. In the library only some 11% were active in any assay of this set; here they are far more common. The call rests on the fitted dose curve; in most records, active means well fitted curve in the direction sought with a large enough effect; inconclusive means small, poorly fitted or top-dose-only effect, or another doubt; inactive means no such curve, though single readings can be large; an effect the other way counts as inactive or inconclusive.

C#CCOCCOCCOCCNc1nc(N2CCN(C(=O)Cn3cc(CCCN=C(N)N)nn3)CC2)nc(N2CCN(C(=O)[C@H]([C@@H](C)CC)n3cc(CCCCN)nn3)CC2)n1	G9a block inconclusive
O=C(O)C1CCCCC1C(=O)NCCCn1ccnc1 (stereo unspecified)	G9a block inconclusive, BAZ2B inh 79µM
O=C(CC1C(=O)NCCN1Cc1ccc(F)cc1)NCCOc1cccnc1 (stereo unspecified)	VDR inh inconclusive (no result: G9a block)
COc1ccc(C(C(=O)NCC2CCCO2)N(C(=O)c2snc(C(N)=O)c2N)c2ccc(C)cc2)cc1OC (stereo unspecified)	G9a block inconclusive
COc1cccc(C(=O)NCc2n[nH]c(=S)n2-c2cccc(C)c2)c1	G9a block inconclusive, JMJD2A Tudor inh 17.8µM
CNc1nc(C#N)nc(Nc2ccccc2)n1	none (no result: G9a block, VDR inh, BAZ2B inh, PLK1 PBD inh, HP1b chromo inh)
CS(=O)(=O)Nc1cccc(C2=NN(S(=O)(=O)c3ccccc3)C(c3ccco3)C2)c1 (stereo unspecified)	G9a block 50µM, JMJD2A Tudor inh inconclusive, PLK1 PBD inh 30µM, HP1b chromo inh inconclusive
NS(=O)(=O)c1ccc(NC(=S)NCc2cccc(Cl)c2)cc1	G9a block 45µM
O=C(c1ccccc1)N1CCN(c2ccc([N+](=O)[O-])c(NCc3cccnc3)c2)CC1	JMJD2A Tudor inh inconclusive, HP1b chromo inh inconclusive
CCCS(=O)(=O)NC(=O)C1(C)CCN(C(=O)c2c(F)cccc2F)C1 (stereo unspecified)	none (no result: G9a block, VDR inh, BAZ2B inh, JMJD2A Tudor inh, HP1b chromo inh)
COC(=O)/C=C/c1c(C)nc(NCc2ccccc2)nc1Cl	G9a block 50µM, BAZ2B inh inconclusive
CC(=O)NNC(=S)NC(=O)c1cccc([N+](=O)[O-])c1	G9a block inconclusive, VDR inh inconclusive, BAZ2B inh inconclusive, JMJD2A Tudor inh 8.91µM, PLK1 PBD inh 23.8µM, HP1b chromo inh inconclusive
CCOc1ccc(S(=O)(=O)Nc2nc3ccc(OC)cc3s2)cc1	G9a block inconclusive
CCOc1ccc(-n2c(=S)sc3c(=O)[nH]c(SCC(=O)NCc4ccco4)nc32)cc1	G9a block 40µM, BAZ2B inh inconclusive, JMJD2A Tudor inh inconclusive, PLK1 PBD inh inconclusive
CCC1CCCCN1c1nc(-c2cccc(OC)c2O)nc2ccccc12 (stereo unspecified)	G9a block 40µM, BAZ2B inh inconclusive, JMJD2A Tudor inh inconclusive
Cc1cccc(OCc2nnc(N)s2)c1	VDR inh inconclusive, JMJD2A Tudor inh inconclusive, PLK1 PBD inh 27µM
c1ccc2c(OCCCN3CCCCCC3)cccc2c1	BAZ2B inh 56µM, JMJD2A Tudor inh 22µM, HP1b chromo inh inconclusive (no result: G9a block)
CN(C)c1ccc(/C=N/NC(=O)c2ccccn2)cc1	BAZ2B inh inconclusive (no result: G9a block)
CC(C)SC1=NC(C)(C)C=C(/C=C/c2ccc(Cl)cc2Cl)N1	G9a block 45µM, VDR inh inconclusive, BAZ2B inh inconclusive
Cc1ccc(S(=O)(=O)N2CCCCC2C(=O)Nc2nncs2)cc1 (stereo unspecified)	G9a block 39.8µM, PLK1 PBD inh inconclusive
COc1ccc(NC(=O)Cn2ncc3c4ccccc4n(Cc4ccccc4)c3c2=O)cc1OC	none (no result: PLK1 PBD inh)
COc1ccc(NC(=O)c2sccc2C)cn1	none
S=c1[nH]nc(-c2cccs2)n1Cc1ccccc1	G9a block inconclusive, JMJD2A Tudor inh inconclusive
O=C1C=CC(O)C2(CO)OC12 (stereo unspecified)	none (no result: G9a block, VDR inh, BAZ2B inh, JMJD2A Tudor inh, HP1b chromo inh)
CCOc1ccc(NC(=O)c2cc(S(=O)(=O)N3CCC(C)CC3)cn2C)cc1	none (no result: PLK1 PBD inh)
O=C(/C=C/c1ccccc1)NNc1ccc(Cl)cc1	G9a block 8.9µM, BAZ2B inh inconclusive
COc1cc(O)cc(O)c1C(=O)/C=C/c1ccccc1	BAZ2B inh inconclusive, JMJD2A Tudor inh inconclusive
O=C(O)c1ccccc1-c1ccc(/C=c2\sc3nc4cc(Br)cnc4n3c2=O)o1	G9a block inconclusive, VDR inh inconclusive, BAZ2B inh 40µM, JMJD2A Tudor inh 3.2µM, PLK1 PBD inh inconclusive, HP1b chromo inh 6.3µM
O=[N+]([O-])c1ccc(NC(c2ccccc2)c2ccc3cccnc3c2O)cc1 (stereo unspecified)	JMJD2A Tudor inh inconclusive (no result: G9a block, BAZ2B inh)
COc1ccc2nc(SCC(=O)NCc3ccc(OC)c(OC)c3)[nH]c2c1	VDR inh inconclusive, JMJD2A Tudor inh 89µM, PLK1 PBD inh inconclusive
COc1ccc(C(=O)Nc2nnc(CC(=O)N/N=C/c3ccc(O)cc3O)s2)cc1	none (no result: VDR inh, JMJD2A Tudor inh, PLK1 PBD inh, HP1b chromo inh)
COc1ccc(C(=O)OCC[N+]2(C)CCCCC2)cc1	G9a block inconclusive, PLK1 PBD inh inconclusive
O=C(Cc1ccc([N+](=O)[O-])cc1)c1c(O)cc(O)cc1O	G9a block 50µM
COc1ccc(CCNC(=O)C(=O)NCC(c2cccnc2)N2CCN(c3ccccc3)CC2)cc1 (stereo unspecified)	none (no result: PLK1 PBD inh)
COc1ccc(-c2csc(NC(=O)CCCc3nc4ccccc4c(=O)[nH]3)n2)cc1OC	G9a block 40µM
COc1ccc(S(=O)(=O)N2CCN(C(=O)c3cc4c(s3)CCC4)CC2)cc1	JMJD2A Tudor inh 7.9µM, PLK1 PBD inh inconclusive, HP1b chromo inh inconclusive (no result: G9a block, BAZ2B inh)
O=c1cc(-c2ccccc2F)[nH]c2cc3c(cc12)OCO3	none (no result: BAZ2B inh, JMJD2A Tudor inh, PLK1 PBD inh, HP1b chromo inh)
Cn1nc(-c2ccccc2)c2nc3ccccc3nc21	PLK1 PBD inh 21µM (no result: BAZ2B inh)
Cc1c(C2Nc3ccccc3C(=O)N2O)cnn1C (stereo unspecified)	G9a block 10µM, JMJD2A Tudor inh inconclusive
COc1cc(C2C(C#N)=C(N)Oc3c2oc(CO)cc3=O)ccc1OC(C)C (stereo unspecified)	G9a block inconclusive, JMJD2A Tudor inh 16µM
COc1ccc(CNC(=O)c2cnn(-c3ccccc3)c2-n2cccc2)cc1OC	none (no result: PLK1 PBD inh)
O=C(Nc1cc(S(=O)(=O)N2CCCCC2)ccc1O)c1ccccc1NS(=O)(=O)c1ccc(F)cc1	G9a block inconclusive, JMJD2A Tudor inh inconclusive, PLK1 PBD inh 27µM
COc1ccc(CCNC(=O)c2ccc3c(c2)NC(=O)C(CSCc2cc(C)ccc2C)N3)cc1OC (stereo unspecified)	G9a block 1.8µM (no result: VDR inh, JMJD2A Tudor inh, PLK1 PBD inh, HP1b chromo inh)
COC1=CC(=O)C(O)=C(CCCCCCC/C=C/CCCCCCCC2=C(O)C(=O)C=C(OC)C2=O)C1=O	VDR inh 45µM, JMJD2A Tudor inh 45µM, PLK1 PBD inh 19µM, HP1b chromo inh inconclusive (no result: G9a block, BAZ2B inh)
COCCNc1ncnc2ccc(-c3c(C)noc3C)cc12	none (no result: BAZ2B inh, JMJD2A Tudor inh, PLK1 PBD inh, HP1b chromo inh)
CC(C)(C)OC(=O)NCC(=O)NNC(=O)c1nc2ccccc2[nH]1	none (no result: G9a block, VDR inh, BAZ2B inh, PLK1 PBD inh, HP1b chromo inh)
Cc1cc(O)ccc1Nc1nc(-c2cccnc2)cs1	BAZ2B inh inconclusive (no result: G9a block)
CC(C)SC1=NC(C)(C)C=C(/C=C/c2c(Cl)cccc2Cl)N1	G9a block 45µM
CC(C)CC(=O)N1CCN(c2ccc([N+](=O)[O-])c(NCc3ccccc3)c2)CC1	JMJD2A Tudor inh 50µM, PLK1 PBD inh 21µM, HP1b chromo inh inconclusive (no result: G9a block, BAZ2B inh)
COCCCN(C(=O)C(C)Oc1ccc(Br)cc1)c1c(N)n(Cc2ccccc2)c(=O)[nH]c1=O (stereo unspecified)	G9a block inconclusive
